Screening results deposited in PubChem BioAssay by National Center for Advancing Translational Sciences (NCATS).
GLS inh: blocks human kidney-isoform glutaminase activity; O94925; GLS enzymatic activity, qHTS titration; Potency, µM (titrated, usually from 45.5 µM), usual class: inhibitors; 410,000 compounds, 0.21% hits; AID 624170
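Read-out is an Amplex red fluorescence increase coupled through glutamate oxidase and HRP, measured before and after 30 min room-temperature incubation. hKGA is in 45 mM KH2PO4 (pH 8.2) with 0.02% Tween-20; glutamine added as 1mM solution.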
ALOX12 inh: inhibitors of human 12S-lipoxygenase ALOX12. P18054. purified 12hLO, xylenol orange hydroperoxide absorbance. Potency, µM (doses to about 108 µM), actives largely listed as inhibitors. 580,000 compounds, 1.1% hits. AID 1671190
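Purified human 12hLO (150 nM final) in 25 mM Hepes, 0.01% Triton X-100, pH 7.0 was preincubated 15 min at room temperature with compound. Then 40 uM arachidonic acid was added, 30 min. Hydroperoxide was read by Fe-XO absorbance ratio 573/405 nm.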
GLP1R ag: GLP-1 receptor (human) agonism | 380,000 compounds, 0.007% hits | HEK293 GLP-1R CRE-luciferase, luminescence, 4-6 h; cells express a hypersensitive GLP-1R form | Potency, µM (titrated, usually from 45.6 µM), most hits filed as activators | AID 624172 | P43220
PTHR1 ag: activates the human parathyroid hormone receptor PTHR1; HEK293 GP2 PTHR1 cells, GloSensor cAMP luminescence, 1 h; Potency, µM (doses to about 115 µM), most hits filed as activators; AID 743266; 410,000 compounds, 0.075% hits; Q03431; note: nearly all actives have a fitted effect of over 55% in size
Target sequence (Q03431 whole entry, looked up): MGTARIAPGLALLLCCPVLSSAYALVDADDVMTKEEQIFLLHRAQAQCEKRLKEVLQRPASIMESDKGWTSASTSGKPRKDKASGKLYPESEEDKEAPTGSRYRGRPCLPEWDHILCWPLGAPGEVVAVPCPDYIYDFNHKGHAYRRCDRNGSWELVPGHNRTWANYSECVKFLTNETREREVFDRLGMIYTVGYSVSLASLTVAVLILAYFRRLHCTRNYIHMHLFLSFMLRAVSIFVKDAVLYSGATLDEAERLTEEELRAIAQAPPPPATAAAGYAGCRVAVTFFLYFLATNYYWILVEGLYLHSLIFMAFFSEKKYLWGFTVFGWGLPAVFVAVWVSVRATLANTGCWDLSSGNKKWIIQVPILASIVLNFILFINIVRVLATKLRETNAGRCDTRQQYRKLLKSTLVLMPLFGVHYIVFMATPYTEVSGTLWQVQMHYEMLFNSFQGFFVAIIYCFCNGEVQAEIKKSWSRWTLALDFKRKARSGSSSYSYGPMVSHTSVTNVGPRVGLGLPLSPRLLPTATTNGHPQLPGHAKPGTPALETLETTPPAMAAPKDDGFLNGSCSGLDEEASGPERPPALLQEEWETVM
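HEK-293-derived GP2 cells expressing PTHR1 and a GloSensor cAMP reporter, 3,000/well, plated overnight, given luciferin plus IBMX (each 0.5 mM as added) for 1 h at 37 °C, then compound for 1 h at 37 °C. Luminescence was read after 15 min at room temperature.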
GRP78 ERSR act: ER stress response induction in glioma | Potency, µM, hits mostly activators | 420,000 compounds, 0.02% hits | U87-MG GRP78 promoter luciferase reporter, 16 h | AID 602332; note: series mostly up to about 76 µM; nearly all actives have a fitted effect of over 35% in size
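Stably transfected U87-MG glioma cells carrying a GRP78-based luciferase sensor; 16 h compound incubation. Luminescence end-point read 10 min after Bright-Glo addition at room temperature.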
GLP1R inv ag: acts as inverse agonist at human GLP-1 receptor. HEK293 GLP-1R CRE-luciferase, luminescence, 24 h; GLP-1R form is constitutively active. 410,000 compounds, 1.6% hits. AID 624417. Potency, µM (series often up to 38.3 µM), most hits filed as inhibitors; note: nearly all actives have a fitted effect of over 55% in size
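Luminescence readout: a drop in cAMP-driven luciferase signal flags inverse agonism at a constitutively active GLP-1R stably expressed in HEK293. Compound exposure lasted 24 hr at 37 deg C, 5% CO2.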
Large screens that a line does not name were inactive. Rows were chosen to be rich in hits. Some 2.3% of all compounds tested hit in one or more screens of this group. Calls come from the whole dose curve; as a rule, active = well fitted curve in the direction sought with a large enough effect; inconclusive = small, poorly fitted or top-dose-only effect, or another doubt; inactive = no such curve, though single readings can be large; an effect the other way counts as inactive or inconclusive.

COc1cc(C)ccc1OCc1cc(C(=O)NC(c2ccccn2)C(F)(F)F)no1 (configuration not stated)	GLP1R inv ag 13µM
O=C(CSc1nc2nc[nH]c2c(=O)[nH]1)NCc1ccccc1	ALOX12 inh 0.56µM (no result: GLS inh, GLP1R ag, PTHR1 ag, GRP78 ERSR act, GLP1R inv ag)
O=C(NC1CCCCC1)N1Cc2[nH]cnc2C[C@H]1c1nc(-c2cccc([N+](=O)[O-])c2)no1	ALOX12 inh 6.3µM (no result: GLS inh, GLP1R ag, PTHR1 ag, GRP78 ERSR act, GLP1R inv ag)
CCCc1c(-c2ccc(Cl)cc2)ncn1Cc1cccc(-c2ccccc2)c1	ALOX12 inh 5µM, GLP1R inv ag inconclusive (no result: GLS inh, GLP1R ag, GRP78 ERSR act)
Cc1ccc(-n2c(C)c(C)c3c(NCCN(C)C)ncnc32)cc1	GLP1R inv ag 10µM
CC(=O)c1ccc(N2CCN(C(=O)c3noc4c3CCc3sccc3-4)CC2)cc1	none (no result: GLS inh, GLP1R ag, PTHR1 ag, GRP78 ERSR act, GLP1R inv ag)
CC(C)OCCCNC(=S)NC1CCCC1	ALOX12 inh 35.5µM (no result: GLS inh, GLP1R ag, PTHR1 ag, GRP78 ERSR act, GLP1R inv ag)
FC(F)(F)c1ccc(Cl)c(N/N=C/c2cccc(OCc3ccccc3)c2)c1	ALOX12 inh 7.08µM (no result: GLS inh, GLP1R ag, PTHR1 ag, GRP78 ERSR act, GLP1R inv ag)
Brc1cccc(-c2nc3ccccc3o2)c1	none (no result: GLS inh, GLP1R ag, PTHR1 ag, GRP78 ERSR act, GLP1R inv ag)
COc1ccccc1Cn1c(=S)[nH]c2cc(C(=O)N3CCCC3)ccc2c1=O	GLS inh inconclusive, ALOX12 inh 45µM
Cc1onc(-c2c(Cl)cccc2Cl)c1C(=O)NC1C(=O)N2C1SC(C)(C)C2C(=O)O (configuration not stated)	GLS inh 13µM
O=C(Nc1ccc(Nc2ccccc2)cc1)c1cc([N+](=O)[O-])ccc1Cl	GLP1R inv ag 3.2µM
COC(=O)c1cc(CSC(=N)N)ccc1OCCC(C)C	ALOX12 inh inconclusive, GLP1R inv ag 10µM
Cc1cc(C)nc(SCC(=O)Nc2ccccc2C(N)=O)n1	ALOX12 inh 50µM (no result: GLS inh, GLP1R ag, PTHR1 ag, GRP78 ERSR act, GLP1R inv ag)
COc1ccc(C2CC(c3cccc(Br)c3)=NN2c2ccc(S(N)(=O)=O)cc2)cc1 (configuration not stated)	ALOX12 inh inconclusive, GLP1R inv ag inconclusive
O=C(CCCOc1ccccc1)Nc1cccc(S(=O)(=O)N2CCOCC2)c1	none
Cc1oc2c(c1C(=O)NCc1cccnc1)C(=O)c1ccccc1C2=O	GLP1R inv ag 3.2µM (no result: ALOX12 inh)
COc1ccc2c(c1)[C@H]1[C@H](CO2)[C@H](c2ccccc2)[C@]2(C)C(=O)Nc3ccc(Br)cc3C(=O)N12	GLP1R inv ag 5.6µM
O=c1[nH]c2ccc(Br)cc2c(-c2ccccc2)c1CN1CCCCC1	ALOX12 inh 22µM (no result: GLS inh, GLP1R ag, PTHR1 ag, GRP78 ERSR act, GLP1R inv ag)
CC1=NOC(=O)/C1=C\c1ccc(-c2ccc(Br)cc2)o1	ALOX12 inh 45µM, GLP1R inv ag inconclusive
O=C(c1ccc(C(F)(F)F)cc1)N1CCC(c2nn(-c3ccc(F)cc3)c(=O)[nH]2)CC1	ALOX12 inh 22.4µM (no result: GLS inh, GLP1R ag, PTHR1 ag, GRP78 ERSR act, GLP1R inv ag)
CSC1=N/C(=C\c2ccc(-c3ccc(Cl)cc3)o2)C(=O)S1	ALOX12 inh 25µM (no result: GLS inh, GLP1R ag, PTHR1 ag, GRP78 ERSR act, GLP1R inv ag)
O=C(Nc1ccccc1C(=O)OCC(=O)N1CCc2ccccc21)c1ccc([N+](=O)[O-])cc1Cl	none (no result: GLS inh, GLP1R ag, PTHR1 ag, GRP78 ERSR act, GLP1R inv ag)
O=C1C(SCCO)=C(SCCO)C(=O)c2ccccc21	GLS inh inconclusive, ALOX12 inh inconclusive
O=C(NCCSCc1ccc(Cl)cc1Cl)c1ccc(CN2CCOCC2)cc1	GLP1R inv ag 10µM
Cc1nc2nc[nH]c2cc1Br	none
Cc1ccc(C(=O)Nc2c(C)ccc3nsnc23)c(Cl)c1	none (no result: GLS inh, GLP1R ag, PTHR1 ag, GRP78 ERSR act, GLP1R inv ag)
O=C(Cn1nnc(-c2ccccc2)n1)N1CCC(c2nc3ccccc3s2)CC1	ALOX12 inh 40µM (no result: GLS inh, GLP1R ag, PTHR1 ag, GRP78 ERSR act, GLP1R inv ag)
CN(C(=O)C1CCN(S(=O)(=O)c2cccc3nonc23)CC1)C1CCCCC1	none
Cn1c(=O)n(Cc2ccccc2)c(=O)c2c1[nH]c(=O)n2C	none (no result: GLS inh, GLP1R ag, PTHR1 ag, GRP78 ERSR act, GLP1R inv ag)
Cc1cc(C)nc(-n2nc(C)cc2NC(=O)CNCc2ccccc2)n1	none
O=C(CCN1C(=O)/C(=C/c2ccccc2)SC1=S)NCCc1ccc(O)cc1	GLP1R inv ag 5µM (no result: ALOX12 inh)
O=C(c1ccc(Cl)cc1)N1CCN(CCOc2ccccc2)CC1	GLP1R inv ag 11µM
CCCCOc1ccc(Cc2n[nH]c(=S)n2N)cc1	ALOX12 inh 8.9µM
CC/C=C\CCOC(=O)C(C)C	none (no result: GLS inh, GLP1R ag, PTHR1 ag, GRP78 ERSR act, GLP1R inv ag)
Cc1ccccc1N1CCN(c2nc(-c3cccnc3)nc3ccccc23)CC1	none (no result: GLS inh, GLP1R ag, PTHR1 ag, GRP78 ERSR act, GLP1R inv ag)
CC(=O)Nc1ccc(-c2csc(NC(=O)Cc3cccc(F)c3)n2)cc1	GLP1R inv ag 11µM
COc1cc(/C=N/NC(=O)Cc2cccc(C(F)(F)F)c2)ccc1OCc1ccccc1	none (no result: GLS inh, GLP1R ag, PTHR1 ag, GRP78 ERSR act, GLP1R inv ag)
